Screening results from PubChem.
CHX counter: counter-screen hit for Shiga toxin inhibitors, cycloheximide; cell reporter, cycloheximide protein synthesis inhibition counterscreen; max response, %; actives 12% (n = 300,000); AID 2314; in the data active means max response mostly above about 13%, no sharp cut-off; inactive means mostly below about 14%; further: read at 38.3 µM for the half of the compounds with a filed dose
Pf growth 96h: P. falciparum growth inhibition at 96 hours. P. falciparum luciferase reporter growth, 96 h. Potency, µM (highest dose often 28.7 µM), hits mostly inhibitors. actives 6.9% (n = 320,000). AID 504834
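Readout is luminescence from an integrated firefly luciferase in P. falciparum. Red cells, 2% hematocrit and 0.05% parasitemia final, were cultured with compound through two parasite generations (96 hours) at 37 C, 5% CO2.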
Shiga toxin inh: inhibitors of Shiga toxin in Vero cells | Vero cells, Shiga toxin protein synthesis inhibition reporter | inhibition, % at 38.7 µM | actives 9.2% (n = 290,000) | AID 2315; in the data active means inhibition mostly above about 28%, no sharp cut-off; inactive means mostly below about 43%
Pf growth 48h: P. falciparum growth inhibition at 48 hours (one generation) | P. falciparum luciferase growth in erythrocytes, 48 h | Potency, µM (top dose mostly 28.7 µM), most hits filed as inhibitors | actives 5.9% (n = 310,000) | AID 504832
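Luciferase-expressing P. falciparum in infected erythrocytes (2% hematocrit, 0.1% parasitemia final) in RPMI 1640/0.5% Albumax were exposed to compound for 48 hours at 37 C, 5% CO2; growth read as luminescence.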
HCMV antiviral: human cytomegalovirus inhibition. actives 4.5% (n = 410,000). HFF cells, HCMV-luciferase reporter, 72 h; stronger effect = lower value. activity change, negative = inhibition, % at 57.5 µM; in the data active means activity change below about -60%; inconclusive means no clear call, values can overlap the other calls; inactive means above about -39%
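HFF cells seeded 16 h at 37C, treated with compounds, infected with luciferase-reporter HCMV at MOI 1 PFU/cell; luciferase read at 72 h post infection, normalized to buffer-only and Salinomycin controls.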
Large screens that a line does not name were inactive. Compounds with a hit are over-represented: about 20% of the library has one in this group of screens. Unless noted, the call rests on the fitted dose curve; in most records, active means well fitted inhibition curve with a large enough effect; inconclusive means small, poorly fitted or top-dose-only effect, or another doubt; inactive means no such curve, though single readings can be large or run the other way.

Cc1ccc(C(=O)CSc2nc3ccccc3c(=O)[nH]2)cc1C	Pf growth 96h inconclusive
Cc1cccc(C(=O)Nc2cccc(C(=O)N/N=C/c3ccncc3)c2)c1	Pf growth 96h inconclusive
Fc1ccc(-c2ccc(Nc3cccc(F)c3)nn2)cc1	CHX counter 46, Shiga toxin inh 51, Pf growth 48h inconclusive
CC1CC(=O)c2cnc(NCC3CCCO3)nc2C1 (stereo not given)	Pf growth 96h 9.3µM
COc1ccc(CN(C2CCCCC2C)S(=O)(=O)c2ccc(S(=O)(=O)N(C)C)cc2)cc1OC (stereo not given)	Pf growth 96h inconclusive, Pf growth 48h 13µM, HCMV antiviral -79
COc1cccc(CNCc2ccccc2Br)c1OC	Pf growth 96h 9.28µM (no result: Shiga toxin inh)
Cc1ccc(-c2nn(-c3ccccc3)cc2C2SCC(=O)N2Cc2ccccc2)o1 (stereo not given)	Pf growth 48h 10µM
CCn1c(C)c(C(C)=O)c(N2CCCCC2)nc1=S	Pf growth 96h 12µM
Cc1ccc(C2=NC3(CCCCC3)N=C2SCC(=O)Nc2ccc3c(c2)OCCO3)cc1	Pf growth 48h inconclusive
CNC(=S)N1C2CCC1CC(NC(=O)NC13CC4CC(CC(C4)C1)C3)C2 (stereo not given)	Pf growth 96h inconclusive, Pf growth 48h 12µM
COc1ccc(-c2nn(-c3ccccc3)cc2/C=C(\C#N)S(=O)(=O)c2ccccc2)cc1OC	none
C=CCNc1nc2c(c(=O)n(C)c(=O)n2C)n1CC(=C)C	Pf growth 96h inconclusive
COc1ccccc1N1CCN(C(c2cccs2)C(C)NS(=O)(=O)c2ccccc2)CC1 (stereo not given)	Pf growth 96h 7.4µM, Pf growth 48h inconclusive
CCn1c(SCC(=O)N2CCC(C)CC2)nnc1-c1ccccc1O	none (no result: CHX counter, Pf growth 96h, Shiga toxin inh, Pf growth 48h)
COc1ccc(NC(=O)CSc2nc3ccc(OC)cc3[nH]2)cc1	none
CNC(=S)N/N=C(\C)c1cccc([N+](=O)[O-])c1	none
FC(F)(F)c1ccc(/C=N/NC(=S)NC2CCCCC2)cc1	Pf growth 96h 3.29µM, Pf growth 48h inconclusive
O=C(COC(=O)COc1cccc(C(F)(F)F)c1)Nc1ccc(N2CCOCC2)cc1	none (no result: CHX counter, Shiga toxin inh)
COc1ccc(C2CC(=O)Oc3c(C(CCN4CCCC(C)C4)c4ccc(N(C)C)cc4)c(OC)cc(OC)c32)cc1 (stereo not given)	Pf growth 96h inconclusive, Pf growth 48h inconclusive
Cc1csc(CNC(=O)c2cc(COc3c(C)cccc3C)on2)n1	none
CC(=O)c1sc(NC(=O)C=C(C)C)nc1C	CHX counter 44, Shiga toxin inh 66, HCMV antiviral -69 (no result: Pf growth 96h)
CCc1ccc(-c2cc(C)no2)cc1S(=O)(=O)N1CCN(c2ccc(F)cc2)CC1	Pf growth 96h inconclusive, Pf growth 48h 13µM, HCMV antiviral inconclusive
CCOc1ccc(N(C(C)C(=O)N2CCCCCC2)S(C)(=O)=O)cc1 (stereo not given)	Pf growth 48h inconclusive
CC(=O)Nc1ccc(S(=O)(=O)N2CCC(C(=O)NCc3ccco3)CC2)cc1	Pf growth 96h inconclusive
c1ccc(-c2nn[nH]n2)cc1	none
CNC(=S)N/N=C/C1=CCC2CC1C2(C)C (stereo not given)	Pf growth 96h 4.1µM, Pf growth 48h 5.9µM
COc1cccc(-c2nc(NCc3cccnc3)c3ccccc3n2)c1O	CHX counter 18.5, Pf growth 96h inconclusive, Pf growth 48h 11.7µM
O=C1c2ccccc2NC(c2ccc([N+](=O)[O-])cc2)N1O (stereo not given)	Pf growth 48h inconclusive
CC(=O)Nc1ccc(C(C#N)=Cc2ccc(N(C)CCC#N)cc2)cc1	none (no result: CHX counter, Pf growth 96h, Shiga toxin inh, Pf growth 48h)
Cc1ccc(NC(=S)Nc2cccc3ccccc23)cc1F	CHX counter 42, Shiga toxin inh 81, Pf growth 48h inconclusive
CCC(=O)Nc1ccc2c(c1)Cc1cc([N+](=O)[O-])ccc1-2	HCMV antiviral -86.2 (no result: CHX counter, Pf growth 96h, Shiga toxin inh, Pf growth 48h)
C/C(=N\NC(=O)OC(C)(C)C)c1cccc([N+](=O)[O-])c1	Shiga toxin inh 29
CCN1C(=NCCc2cccs2)N[C@@H](CCc2ccccc2)[C@H](C(=O)NCCc2cccs2)[C@H]1C	Pf growth 48h 1.5µM (no result: HCMV antiviral)
CCOC(=O)c1ccccc1NC(=O)C1CC(=O)N(C2CCCCC2)C1 (stereo not given)	CHX counter 58, Pf growth 96h inconclusive, Shiga toxin inh 78
CCC(=O)Nc1ccc(C(=O)CN2CCC(C)CC2)cc1	Pf growth 96h inconclusive (no result: HCMV antiviral)
COC(=O)[C@]1(Cc2ccccc2)N[C@H](CN(C)C(=O)Nc2ccc(Cl)cc2)[C@@H]2C(=O)N(C)C(=O)[C@@H]21	none (no result: CHX counter, Pf growth 96h, Shiga toxin inh, Pf growth 48h)
